L3MBTL1 block: blocks human L3MBTL1 | AlphaScreen L3MBTL1–H3K9me1 peptide binding | 230,000 tested, 0.66% active | Q9Y468 | Potency, µM (top dose mostly 57.1 µM), inactives show at the top dose activity, negative = inhibition, usual class: inhibitors; also: % is scaled to controls: 0 for no effect and ±100 for the full control effect; nearly all actives have a fitted effect of over 60% in size
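L3MBTL1 50 nM + b-AHA-H3(1-15)K9me1 75 nM, 30 min RT; compound added, 30 min RT; streptavidin donor/Ni-chelate acceptor beads 10 ug/mL each final, 30 min RT dark; AlphaScreen read.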
Pol iota inh: blocks human DNA polymerase iota activity; Potency, µM (highest dose often 115 µM), without a hit: top-dose activity, negative = inhibition, usual class: inhibitors; Pol iota fluorescent replication assay, 10 min; 390,000 tested, 1% active; AID 588590
Target sequence (Q9UNA4 whole entry, looked up): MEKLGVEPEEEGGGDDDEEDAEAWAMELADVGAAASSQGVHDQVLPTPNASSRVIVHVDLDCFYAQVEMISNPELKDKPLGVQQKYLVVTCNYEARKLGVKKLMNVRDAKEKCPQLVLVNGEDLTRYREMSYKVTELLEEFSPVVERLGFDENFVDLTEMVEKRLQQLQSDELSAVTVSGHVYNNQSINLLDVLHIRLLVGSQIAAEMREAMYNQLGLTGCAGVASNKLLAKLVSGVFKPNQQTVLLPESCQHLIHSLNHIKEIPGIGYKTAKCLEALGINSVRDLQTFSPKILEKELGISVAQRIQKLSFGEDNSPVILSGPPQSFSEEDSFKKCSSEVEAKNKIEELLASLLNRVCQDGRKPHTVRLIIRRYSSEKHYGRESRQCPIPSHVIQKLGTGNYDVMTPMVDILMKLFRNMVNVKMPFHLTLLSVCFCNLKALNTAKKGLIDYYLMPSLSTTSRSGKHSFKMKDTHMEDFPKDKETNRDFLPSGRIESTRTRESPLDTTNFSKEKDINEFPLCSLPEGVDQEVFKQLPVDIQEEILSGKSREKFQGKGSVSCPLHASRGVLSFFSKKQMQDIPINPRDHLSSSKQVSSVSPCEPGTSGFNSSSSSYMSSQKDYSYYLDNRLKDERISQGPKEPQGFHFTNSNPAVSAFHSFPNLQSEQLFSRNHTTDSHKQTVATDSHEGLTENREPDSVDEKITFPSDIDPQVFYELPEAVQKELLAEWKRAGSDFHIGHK
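Pol iota at 10 nM preincubated 15 min with compounds at room temperature; reaction started with fluorescent substrate, 50 nM final. Fluorescence read kinetically at 0 and 10 min; buffer-only wells as negative control.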
Pol kappa inh: blocks human DNA polymerase kappa activity; Potency, µM (titrated, usually from 107 µM), inactives show top-dose activity, negative = inhibition, usual class: inhibitors; 400,000 tested, 0.53% active; Q9UBT6; AID 588579; purified Pol kappa, fluorescent DNA synthesis assay, 10 min; also: % is scaled to controls: 0 for no effect and ±100 for the full control effect
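Fluorescent qHTS in 1536-well format: enzyme (10 nM) and compound sat 15 min at room temperature before 50 nM substrate (final) was added. Signal taken at 0 and 10 min; no-enzyme buffer wells were negative controls.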
POLH inh: inhibitors of human DNA polymerase eta; Potency, µM (titrated, usually from 114 µM), for inactives: top-dose activity change, negative = inhibition, most hits filed as inhibitors; Q9Y253; 390,000 tested, 1.2% active; recombinant Pol eta, fluorescent DNA replication assay; also: % is scaled to controls: 0 for no effect and ±100 for the full control effect
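Pol eta (10 nM) was preincubated with compounds for 15 min at room temperature, after which fluorescent replication substrate (50 nM final) was added to start the reaction. Fluorescence was read kinetically at 0 and 10 min.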
Pol beta inh: DNA polymerase beta (human) inhibition | 340,000 tested, 1.3% active | Pol beta primer extension/strand displacement, fluorescence kinetic | Potency, µM (doses to about 114 µM), inactives show at the highest dose activity change, negative = inhibition, usual class: inhibitors | AID 485314; also: % is scaled to controls: 0 for no effect and ±100 for the full control effect
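Preincubation: enzyme (10 nM) with compound, 15 min, RT. Reaction: substrate added to 50 nM final. Reads: 0 and 10 min. Analysis: normalized, Hill fit.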
* hit, by the source's call; ? = inconclusive; . = not tested or not shown; ! = repeats disagree; [ ] = dose if it differs, or a comment. Shown are actives, neighbours in structure and some others; about 2.4% of the full set was active somewhere. Calls follow the shape of the dose curve; as a rule, active = well fitted curve in the direction sought with a large enough effect; inconclusive = small, poorly fitted or top-dose-only effect, or another doubt; inactive = no such curve, though single readings can be large; an effect the other way counts as inactive or inconclusive. Potency is read from the fitted curve at half-maximal effect.

SMILES	L3MBTL1 block	Pol iota inh	Pol kappa inh	POLH inh	Pol beta inh
COc1ccc(-c2nc(SCC(=O)NC3CCCC3)c(-c3ccc(F)cc3)[nH]2)cc1OC	.	-2%	3%	-2%	5%
O=c1cc(CN2CCN(c3ccccc3O)CC2)nc2sccn12	.	45µM*	-12%	20µM*	?
COC(=O)Cc1[nH]nc2c1C(c1ccc(O)c(OC)c1)C(C#N)=C(N)O2 (configuration not stated)	.	8.9µM*	-32%	45µM*	-2%
COc1ccc2c(c1)CCc1c(C(=O)Nc3c(C)nn(Cc4c(Cl)cccc4Cl)c3C)noc1-2	.	58%	-22%	-12%	-15%
CCOC(=O)c1cc(S(=O)(=O)N2CCN(c3ccc(F)cc3)CC2)[nH]n1	.	-4%	-2%[60.1 µM]	-10%	1%
CCOc1cc(Br)cc(C(c2c(C(=O)O)[nH]c3ccccc23)c2c(C(=O)O)[nH]c3ccccc23)c1O	-3%[2.29 µM]	-16%	?	79µM*	?
COc1ccc(-c2cc3nc(C)cc(-c4ccc(OC)cc4)n3n2)cc1	13%[2.29 µM]	0%	-8%	-16%	11%
CCOC(=O)N1CCN(C(=O)CN2C(=O)/C(=C\c3cccc(OC)c3)SC2=S)CC1	.	9%	-1%	.	.
Cc1ccc2c(CC(=O)OCc3cc(=O)n4c(n3)sc3ccccc34)coc2c1	?	?	?	10µM*	10µM*
Cn1cc(-c2cc3n(n2)CCC(=O)N3CCCC(=O)Nc2ccccc2Cl)c2ccccc21	.	?	-10%[60.1 µM]	-2%	?
CC1=CC2=NC(=O)/C(=C/c3coc4ccc(Cl)cc4c3=O)C(=N)N2O1	2%	39%	-16%	?	?
Cc1cc(O)c(C(C)C)cc1N=Cc1ccccc1O	-29%	20µM*	-12%	-7%	24%
COc1ccc(-c2ccc3c(c2)S(=O)(=O)c2cccc(C(=O)NCc4cc(C)oc4C(F)(F)F)c2C3=O)cc1OC	-6%	?	?	11µM*	.
O=c1nc(N/N=C/c2ccccn2)cn[nH]1	5µM*	-1%	4%	-8%	-14%
CCOC(=O)c1c(-c2ccco2)csc1NC(=O)CSc1nnc(N)s1	-21%	35µM*	?	?	28µM*
O=C(COC(=O)c1ccc(Br)o1)NCc1ccco1	.	50µM*	?	10µM*	.
COC(=O)c1c(NC(=O)CCCOc2ccc(C(C)(C)C)cc2)sc2c1C(C(=O)OC)CC2 (configuration not stated)	.	89µM*	?	-12%	-10%
Cc1ccc(S(=O)(=O)N2CCN(C(=O)c3cc(S(=O)(=O)N4CCOCC4)c(Cl)cc3Cl)CC2)cc1	.	-2%	-2%	-8%	.
O=C(c1cc2cc([N+](=O)[O-])ccc2oc1=O)n1cccn1	40µM*	?	79µM*	32µM*	32µM*
CN1CCN(c2ncc3nc(-c4cccc(C#N)c4)c(=O)n(CCc4ccccc4)c3n2)CC1	.	.	-1%[60.1 µM]	.	.
COC1=C(Nc2ccc(O)cc2)C(=O)c2ccccc2C1=O	?	25µM*	-17%	-11%	?
CC(=O)Nc1cc2c(cc1NC(=O)Cn1nc(-c3ccccc3)ccc1=O)OCCO2	.	-18%	-5%	-19%	13%
COc1ccc(Cl)cc1CC=NNC(=O)c1cccc(C)c1O	.	10%	-16%	2%	.
CCCOc1ccc(-c2c(C(=O)N/N=C(\C)c3cccnc3)nnn2-c2nonc2N)cc1	.	45µM*	-31%	4%	1%
COc1cccc(CNc2ccc(N3CCCCC3)cc2)c1OC	20µM*	-11%	-4%	-22%	-13%
SMILES	L3MBTL1 block	Pol iota inh	Pol kappa inh	POLH inh	Pol beta inh
CCc1ccc(C2CC(=O)c3c([nH]c(C(=O)OC4CCCC4)c3C)C2)cc1 (configuration not stated)	.	-8%	-15%	-17%	24%
COc1ccc(-n2c(Cc3cccn3C)nnc2SCC(=O)NCc2ccco2)cc1	-11%	?	?	-7%	40µM*
C/C(CC(=O)Nc1ccc2ccccc2c1)=N\NC(=O)c1ccc(O)c(O)c1	.	?	79µM*	?	3.5µM*
Cc1cccc(N2CCn3c2nc2c3c(=O)n(CCc3ccccc3)c(=O)n2C)c1	.	19%	-16%	-23%	40µM*
COc1cc(/C=C2\C(=O)N(c3ccc(S(N)(=O)=O)cc3)N=C2C)ccc1OC(=O)c1ccco1	.	2.5µM*	1%	-13%	?
Cc1ccc(C(=O)Nc2nnc(S(=O)(=O)N3CCCc4ccccc43)s2)cc1	.	100%	-11%	89µM*	?
COc1cccc(/C=N/N2CCOCC2)c1O	-6%	38%	-7%	-5%	10%[57.1 µM]
O=C(Cc1ccccc1[N+](=O)[O-])NCC1(c2cccc3c2OCO3)OCCO1	.	3%	-4%	-6%	.
COc1ccc(C(=O)CSc2nnc(-c3ccco3)c(-c3ccco3)n2)cc1	?	?	-75%	13µM*	13µM*
CCOC(=O)CSc1nc2ccc(NC(=O)c3ccc(F)cc3)cc2s1	.	24%	4%	-7%	21%
CCOc1ccc2nc(Cl)c(C3CC(c4ccc(C)cc4)=NN3C(=O)CCCC(=O)O)cc2c1 (configuration not stated)	.	18%	-22%	?	22µM*
COc1cc(SC#N)ccc1N=Cc1c(C)[nH]n(-c2cccc3ccccc23)c1=O	34%	13µM*	-11%	-15%	9%

Screening results as filed in PubChem.
